# Laboratory results published in PubChem BioAssay (Tox21).
# Where “and” joins values, the source holds several entries; their conditions need not be identical. Identical values can stand only once. A structure can be active in one record and inactive in another. Calls of active or inactive are those of the source. Entries that show only a call come without a potency. Unless noted, calls follow the shape of the dose curve; as a rule, active = well fitted curve in the direction sought with a large enough effect in the repeat runs; inconclusive = weak or mixed curves; inactive = no such curve, though single readings can be large; an effect the other way counts as inactive or inconclusive.
# What was measured:
# [1] = qHTS assay to identify small molecule antagonists of the glucocorticoid receptor (GR) signaling pathway - cell viability counter screen (AID 720693); also: nearly all actives have a fitted effect of over 55% in size; also: potency is read from the fitted curve at half-maximal effect
# [2] = qHTS assay for identifying genotoxic compounds that show differential cytotoxicity against isogenic chicken DT40 cell lines with known DNA damage response pathways - wild type cell line (AID 743012); also: nearly all actives have a fitted effect of over 60% in size; also: potency is read from the fitted curve at half-maximal effect
# In short: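 Using parental DT40 (300 cells/well), compounds delivered in DMSO incubate 40 h at 37 C/5% CO2. CellTiter-Glo reagent then stands 30 min at room temperature, and luminescence gives cell viability.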
# [3] = qHTS assay for identifying genotoxic compounds that show differential cytotoxicity against isogenic chicken DT40 cell lines with known DNA damage response pathways - Rev3 mutant cell line (AID 743014); also: nearly all actives have a fitted effect of over 55% in size; also: potency is read from the fitted curve at half-maximal effect
# [4] = qHTS assay for identifying genotoxic compounds that show differential cytotoxicity against isogenic chicken DT40 cell lines with known DNA damage response pathways - Rad54/Ku70 mutant cell line (AID 743015); also: nearly all actives have a fitted effect of over 60% in size; also: potency is read from the fitted curve at half-maximal effect
# [5] = qHTS assay to identify small molecule antagonists of the androgen receptor (AR) signaling pathway - cell viability counter screen (AID 743033; also: nearly all actives have a fitted effect of over 45% in size)
# [6] = qHTS assay to identify small molecule antagonists of the androgen receptor (AR) signaling pathway using the MDA cell line - cell viability counter screen (AID 743041; also: nearly all actives have a fitted effect of over 45% in size; also: potency is read from the fitted curve at half-maximal effect)
# In short: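 Viability counter screen run alongside the AR antagonist reporter: cells seeded 5 h before compound, R1881 added, 16 h incubation at 37C without CO2, fluorescent CellTiter-Fluor signal quantified.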
# [7] = qHTS assay to identify small molecule antagonists of the thyroid receptor (TR) signaling pathway - cell viability counter screen (AID 743064); also: nearly all actives have a fitted effect of over 50% in size; also: potency is read from the fitted curve at half-maximal effect
# In short: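 In-well cytotoxicity read by CellTiter-Fluor (30 min, 37 C) following 23.5 h exposure of GH3 cells bearing a TRE-luciferase sensor. Compounds were added alongside 1 nM (final) T3 to drive TR transactivation.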
# [8] = qHTS assay to identify small molecule antagonists of the thyroid receptor (TR) signaling pathway (AID 743065); also: nearly all actives have a fitted effect of over 55% in size; also: potency is read from the fitted curve at half-maximal effect
# In short: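 GH3.TRE-Luc rat pituitary cells carrying two TR response elements driving luciferase were plated for 4 h, given compound plus 1 nM T3 (final), and incubated 23.5 h at 37 C. ONE-Glo luminescence measured reporter inhibition; CellTiter-Fluor fluorescence tracked cytotoxicity.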
# [9] = test system: thyroid hormone receptor (rat, GH3 cells); assay: qHTS assay to identify small molecule agonists of the thyroid receptor (TR) signaling pathway (AID 743066; calls by dose curve)
# [10] = target: Estrogen receptor (Homo sapiens) (UniProt P03372); assay: qHTS assay to identify small molecule antagonists of the estrogen receptor alpha (ER-alpha) signaling pathway (AID 743069; active = well fitted curve in the direction sought with a large enough effect in the signal ratio in the repeat runs, not every such curve was filed as active; inconclusive = weak or mixed curves, or effect the other way; inactive = no such curve, though single readings can be large or run the other way; the % refers to the signal ratio; also: potency is read from the fitted curve at half-maximal effect)
# Chain of Estrogen receptor (Homo sapiens) (P03372 whole entry, looked up): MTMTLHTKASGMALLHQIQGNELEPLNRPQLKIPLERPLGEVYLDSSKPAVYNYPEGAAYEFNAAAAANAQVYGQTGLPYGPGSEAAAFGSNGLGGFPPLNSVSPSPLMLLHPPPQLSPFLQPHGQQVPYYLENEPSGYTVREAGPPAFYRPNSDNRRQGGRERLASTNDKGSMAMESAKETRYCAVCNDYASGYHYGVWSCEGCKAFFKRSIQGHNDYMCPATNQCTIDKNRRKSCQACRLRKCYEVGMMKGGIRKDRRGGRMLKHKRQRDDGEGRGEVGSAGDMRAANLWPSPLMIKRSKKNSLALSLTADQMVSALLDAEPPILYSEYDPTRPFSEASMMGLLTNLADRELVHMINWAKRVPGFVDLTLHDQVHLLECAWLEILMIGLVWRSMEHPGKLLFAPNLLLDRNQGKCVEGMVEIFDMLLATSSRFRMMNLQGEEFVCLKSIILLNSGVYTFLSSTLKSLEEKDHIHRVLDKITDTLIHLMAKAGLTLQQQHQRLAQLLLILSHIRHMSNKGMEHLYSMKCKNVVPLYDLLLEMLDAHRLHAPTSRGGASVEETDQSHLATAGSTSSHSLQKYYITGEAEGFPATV
# In short: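 Estradiol-stimulated ER-alpha-UAS-bla HEK293 cells, 18 hr compound exposure at 37C. LiveBLAzer B/G substrate, 2 hr RT, fluorescence read.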
# [11] = qHTS assay to identify small molecule antagonists of the estrogen receptor alpha (ER-alpha) signaling pathway - cell viability counter screen (AID 743074; calls by dose curve;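 also: HEK293 cells carrying ER-alpha-UAS-bla reporter stimulated with 17beta-estradiol; nearly all actives have a fitted effect of over 45% in size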)
# [12] = target: Estrogen receptor (Homo sapiens) (UniProt P03372); assay: qHTS assay to identify small molecule agonists of the estrogen receptor alpha (ER-alpha) signaling pathway (AID 743075; calls by dose curve;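 also: HEK293 GripTite cells with ER-alpha and UAS-driven beta-lactamase reporter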; also: potency is read from the fitted curve at half-maximal effect)
# [13] = target: Estrogen receptor (Homo sapiens) (UniProt P03372); assay: qHTS assay to identify small molecule agonists of the estrogen receptor alpha (ER-alpha) signaling pathway using the BG1 cell line (AID 743079); also: nearly all actives have a fitted effect of over 20% in size; also: potency is read from the fitted curve at half-maximal effect
# [14] = qHTS assay to identify small molecule antagonists of the estrogen receptor alpha (ER-alpha) signaling pathway using the BG1 cell line (AID 743080; calls by dose curve; also: nearly all actives have a fitted effect of over 25% in size; also: potency is read from the fitted curve at half-maximal effect)
# In short: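 Antagonist mode: compounds in DMSO were pinned onto BG1-Luc-4E2 cells alongside 17beta-estradiol agonist, incubated 21.5 h, and ERE-driven luciferase measured with ONE-Glo. Cytotoxicity was multiplexed using CellTiter-Fluor fluorescence.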
# [15] = qHTS assay to identify small molecule antagonists of the estrogen receptor alpha (ER-alpha) signaling pathway using the BG1 cell line - cell viability counter screen (AID 743081);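 also: compound given together with 17beta-estradiol as the ER stimulus; nearly all actives have a fitted effect of over 45% in size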; also: potency is read from the fitted curve at half-maximal effect
# [16] = target: Aromatase (Homo sapiens) (UniProt P11511); assay: qHTS assay to identify aromatase inhibitors (AID 743083); also: nearly all actives have a fitted effect of over 55% in size; also: potency is read from the fitted curve at half-maximal effect
# Chain of Aromatase (Homo sapiens) (P11511 whole entry, looked up): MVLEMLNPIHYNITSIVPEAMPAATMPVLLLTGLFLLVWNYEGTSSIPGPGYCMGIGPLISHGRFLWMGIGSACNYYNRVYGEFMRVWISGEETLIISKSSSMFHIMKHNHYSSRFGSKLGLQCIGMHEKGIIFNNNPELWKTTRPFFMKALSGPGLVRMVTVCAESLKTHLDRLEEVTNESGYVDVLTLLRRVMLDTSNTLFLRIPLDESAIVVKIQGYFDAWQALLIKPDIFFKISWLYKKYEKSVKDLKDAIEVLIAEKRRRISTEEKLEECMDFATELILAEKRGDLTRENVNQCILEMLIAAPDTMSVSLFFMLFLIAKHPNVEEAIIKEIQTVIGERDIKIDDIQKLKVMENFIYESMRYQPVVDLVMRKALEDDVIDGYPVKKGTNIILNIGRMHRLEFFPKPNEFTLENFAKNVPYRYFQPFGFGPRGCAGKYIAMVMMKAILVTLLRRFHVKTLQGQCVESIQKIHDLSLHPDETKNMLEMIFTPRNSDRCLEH
# [17] = target: Androgen receptor (Homo sapiens) (UniProt P10275); assay: qHTS assay to identify small molecule antagonists of the androgen receptor (AR) signaling pathway (AID 743035; active = well fitted inhibition curve with a large enough effect in the signal ratio in the repeat runs, not every such curve was filed as active; inconclusive = weak or mixed curves, or effect the other way; inactive = no such curve, though single readings can be large or run the other way; the % refers to the signal ratio)
# Chain of Androgen receptor (Homo sapiens) (P10275 whole entry, looked up): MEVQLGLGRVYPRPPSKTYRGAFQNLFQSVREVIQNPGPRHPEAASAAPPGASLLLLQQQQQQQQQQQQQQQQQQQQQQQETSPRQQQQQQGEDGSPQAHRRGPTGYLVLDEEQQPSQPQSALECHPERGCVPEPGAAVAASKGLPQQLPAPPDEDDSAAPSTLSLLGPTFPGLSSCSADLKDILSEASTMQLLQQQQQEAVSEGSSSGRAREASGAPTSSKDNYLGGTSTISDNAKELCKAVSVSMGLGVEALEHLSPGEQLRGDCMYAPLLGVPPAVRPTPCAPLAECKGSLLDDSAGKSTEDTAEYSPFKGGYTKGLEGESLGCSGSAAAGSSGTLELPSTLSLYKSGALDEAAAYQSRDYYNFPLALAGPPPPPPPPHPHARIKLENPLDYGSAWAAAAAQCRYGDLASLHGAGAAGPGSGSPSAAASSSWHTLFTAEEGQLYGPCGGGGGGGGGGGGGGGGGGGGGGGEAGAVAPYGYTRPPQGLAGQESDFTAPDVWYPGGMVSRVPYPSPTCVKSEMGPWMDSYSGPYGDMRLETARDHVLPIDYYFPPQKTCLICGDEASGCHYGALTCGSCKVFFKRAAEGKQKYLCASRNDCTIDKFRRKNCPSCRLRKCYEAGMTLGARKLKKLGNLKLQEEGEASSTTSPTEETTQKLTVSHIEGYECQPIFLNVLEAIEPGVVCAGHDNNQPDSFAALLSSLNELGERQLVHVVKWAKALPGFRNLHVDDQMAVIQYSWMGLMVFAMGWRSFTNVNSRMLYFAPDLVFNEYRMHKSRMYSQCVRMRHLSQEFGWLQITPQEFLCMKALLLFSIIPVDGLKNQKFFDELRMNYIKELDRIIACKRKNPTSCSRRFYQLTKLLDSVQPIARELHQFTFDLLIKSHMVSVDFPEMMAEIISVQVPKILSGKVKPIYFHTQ
# In short: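 Using qHTS, AR-UAS-bla GripTite HEK293 cells received compound, then R1881, and were cultured 16 h at 37C/5% CO2 before a 2 h room-temperature LiveBLAzer B/G FRET substrate step and fluorescence measurement.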
# [18] = target: Androgen receptor (Homo sapiens) (UniProt P10275); assay: qHTS assay to identify small molecule agonists of the androgen receptor (AR) signaling pathway (AID 743036; active = well fitted activation curve with a large enough effect in the signal ratio in the repeat runs, with a control signal flat, not every such curve was filed as active; inconclusive = weak or mixed curves, or effect the other way; inactive = no such curve, though single readings can be large or run the other way; the % refers to the signal ratio)
# In short: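 Activation was read as beta-lactamase FRET signal from LiveBLAzer B/G substrate, added for 2 h at room temperature. Before that, GeneBLAzer AR-UAS-bla GripTite (HEK293) cells had 16 h compound exposure at 37C.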
# [19] = target: Androgen receptor (Homo sapiens) (UniProt P10275); assay: qHTS assay to identify small molecule agonists of the androgen receptor (AR) signaling pathway using the MDA cell line (AID 743040; also: nearly all actives have a fitted effect of over 20% in size)
# In short: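 Luminescence from ONE-Glo, read after 30 min at room temperature, reflects MMTV-driven luciferase in MDA-kb2 cells (AR- and GR-responsive). Treatment lasted 16 h at 37C, 0% CO2.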
# [20] = target: Androgen receptor (Homo sapiens) (UniProt P10275); assay: qHTS assay to identify small molecule antagonists of the androgen receptor (AR) signaling pathway using the MDA cell line (AID 743042; also: nearly all actives have a fitted effect of over 55% in size)
# In short: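 MDA-kb2 cells (human breast carcinoma, stably carrying an MMTV-luciferase reporter responsive to AR and GR) were plated at 3,000 cells/well and preincubated 5 hr at 37C, then given compound plus R1881 agonist for 16 h. ONE-Glo luminescence was read.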
SMILES,Potency [1],Potency [2],Potency [3],Potency [4],outcome [5],Potency [6],Potency [7],Potency [8],outcome [9],Potency [10],outcome [11],Potency [12],Potency [13],Potency [14],Potency [15],Potency [16],Potency [17],outcome [18],Potency [19],Potency [20]
CC(C)(C)CC(C)(C)c1ccc(O)c(-n2nc3ccccc3n2)c1,49.7 µM (active),inactive,inactive,inactive,inactive,inactive,26.6 µM (active) and 30.6 µM (active),21.1 µM (active) and 62 µM (active) and 27.3 µM (active),inactive,inactive,inactive,inactive,inactive,inactive and 61.1 µM (active),inactive,inactive,,,,
O=C(O)CN(CC(=O)O)CC(=O)O,inactive,inactive,inactive,inactive,inactive,inactive,inactive,inactive,inactive,inactive,inactive,inactive,inactive,inactive,inactive,inactive,,,,
Cc1cccc(C)c1O,inactive,inactive,inactive,inactive,inactive,inactive,inactive,inactive,inactive,inactive,inactive,inactive,inactive,inactive,inactive,inactive,inactive,inactive,inactive,inactive
CCCCCCCCCCCCCC(=O)OC(C)C,inactive,,inactive,inactive,inactive,inactive,inactive,inactive,inactive,inactive,inactive,inactive,29.8 µM (active) and inactive,inactive,inactive,inactive,inactive,inactive,inactive,inactive
CO[C@H]1C=CO[C@@]2(C)Oc3c(C)c(O)c4c(O)c(c(/C=N/N5CCN(C)CC5)c(O)c4c3C2=O)NC(=O)/C(C)=C\C=C[C@H](C)[C@H](O)[C@@H](C)[C@@H](O)[C@@H](C)[C@H](OC(C)=O)[C@@H]1C,inactive,21.1 µM (active) and 31 µM (active),29.8 µM (active) and 24.6 µM (active),26.6 µM (active) and 15.5 µM (active),inactive,26.6 µM (active),26.6 µM (active) and 34.8 µM (active),inactive,inactive,,inactive,,,,23.7 µM (active) and 34.8 µM (active),inactive,,,,
CC(=O)CCC(C)C,inactive,inactive,inactive,inactive,inactive,inactive,,inactive,inactive,inactive,inactive,inactive,inactive,inactive,inactive,inactive,,,,
C[C@]12CC[C@@H]3c4ccc(O)cc4C[C@@H](CCCCCCCCCS(=O)CCCC(F)(F)C(F)(F)F)[C@H]3[C@@H]1CC[C@@H]2O (some centres undefined),inactive,,11.9 µM (active) and inactive,6.68 µM (active),inactive,inactive,,4.2 nM (active) and 0.7 nM (active),inactive,,inactive,,,,inactive,59.6 nM (active) and 15.3 nM (active),inactive,inactive,inactive,inactive
Cc1ccc(O)c(-n2nc3ccccc3n2)c1,inactive,inactive,inactive,26.6 µM (active) and inactive,inactive,inactive,inactive,inactive,inactive,inactive,inactive,inactive and 11 µM [activator] (active),5.96 µM (active) and 17.1 µM (active) and 3.86 µM (active),,inactive,inactive,,,,
O=C(O)Cc1cccc2ccccc12,inactive,inactive,inactive,inactive,inactive,inactive,inactive,inactive,inactive,,inactive,,,,inactive,inactive,,,,
Cc1c(N(C)CS(=O)(=O)O)c(=O)n(-c2ccccc2)n1C,inactive,inactive,inactive,inactive,inactive,inactive,inactive,inactive,inactive,,inactive,,,,inactive,inactive,,,,
O=c1c(-c2ccc(O)cc2)coc2cc(O)cc(O)c12,inactive,,21.1 µM (active) and 53.5 µM (active) and 48.6 µM (active),11.9 µM (active) and 47.7 µM (active) and 27.3 µM (active),inactive,inactive,21.1 µM (active) and 47.7 µM (active),11.9 µM (active) and 47.7 µM (active) and 21.7 µM (active),inactive,,inactive,,,,inactive,inactive,,,inactive,inactive
COc1cc(O)c(C(=O)c2ccccc2)cc1S(=O)(=O)O,inactive,,inactive,inactive,inactive,inactive,inactive,inactive,inactive,inactive,inactive,inactive,inactive,inactive,inactive,inactive,inactive,inactive,,inactive
CCn1cc(C(=O)O)c(=O)c2ccc(C)nc21,inactive,,inactive,inactive,inactive,inactive,inactive,inactive,inactive,inactive,inactive,inactive,inactive,inactive,inactive,inactive,,,,
COC1=CC(=O)C[C@@H](C)[C@]12Oc1c(Cl)c(OC)cc(OC)c1C2=O,inactive,26.6 µM (active) and 54 µM (active) and 27.3 µM (active),30.4 µM (active) and 30.6 µM (active),30.4 µM (active) and 27.3 µM (active),inactive,inactive,,11.9 µM (active) and 27.1 µM (active) and 27.3 µM (active),inactive,10.7 µM [inconclusive] (active) and 5.45 µM [inconclusive] (active) and 6.92 µM [inhibitor] (active),inactive,inactive,inactive,inactive,inactive,,,,,
CN(C)C=O,inactive,,inactive,inactive,inactive,inactive,inactive,inactive,inactive,inactive,inactive,inactive,inactive,inactive,inactive,inactive,,,,
O=[N+]([O-])c1ccc(O)cc1,inactive,27.3 µM (active) and 61.1 µM (active),inactive and 43.3 µM (active) and 54.5 µM (active),inactive and 54.5 µM (active),inactive,inactive,61.1 µM (active),,,inactive,inactive,inactive,inactive,inactive,inactive,inactive,,,,

SMILES,Potency [1],Potency [2],Potency [3],Potency [4],outcome [5],Potency [6],Potency [7],Potency [8],outcome [9],Potency [10],outcome [11],Potency [12],Potency [13],Potency [14],Potency [15],Potency [16],Potency [17],outcome [18],Potency [19],Potency [20]
CCN(CC)CCOC(=O)c1ccc(N)cc1,inactive,inactive,inactive,inactive,inactive,inactive,inactive,inactive,inactive,,inactive,,,,inactive,inactive,,,,
Nc1cccc(N)c1,inactive,inactive,17.2 µM (active) and inactive,61 µM (active) and inactive,inactive,inactive,inactive,inactive,inactive,,inactive,,,,inactive,inactive,,,,
COc1cc(C=O)ccc1O,inactive,,inactive,inactive,inactive,inactive,inactive,inactive,inactive,,inactive,inactive,inactive,inactive,inactive,inactive,,inactive,inactive,inactive
CCCCOC(=O)CCCCCCCCC(=O)OCCCC,inactive,inactive,68.6 µM (active),inactive,inactive,inactive,,inactive,inactive,inactive,inactive,inactive,inactive,inactive,inactive,inactive,,,,
NC(=O)c1ccc([N+](=O)[O-])cc1Cl,inactive,inactive,inactive,inactive,inactive,inactive,inactive,inactive,inactive,,inactive,,,,inactive,inactive,,,,
CCc1cc(C(N)=S)ccn1,inactive,inactive,inactive,inactive,inactive,inactive,inactive,inactive,inactive,,inactive,,,,inactive,,,,,
CC(C)=CCC/C(C)=C/CO,inactive,,inactive,inactive,inactive,inactive,inactive,inactive,inactive,,inactive,,,,inactive,,,inactive,,
COCC(C)N (centres undefined),inactive,,inactive,inactive,inactive,inactive,inactive,inactive,inactive,inactive,inactive,inactive,inactive,inactive,inactive,inactive,inactive,inactive,inactive,inactive
CCOCCO,inactive,inactive,inactive,inactive,inactive,inactive,inactive,inactive,inactive,,inactive,,,,inactive,inactive,,,,
c1ccc2[nH]c(-c3cscn3)nc2c1,inactive,,inactive and 54.5 µM (active),inactive and 48.6 µM (active),inactive,inactive,inactive,inactive,inactive,inactive,inactive,inactive,16.8 µM (active) and 24.5 µM (active) and 9.69 µM (active),,inactive,inactive,inactive,inactive,inactive,inactive
NC(=O)N1c2ccccc2C=Cc2ccccc21,inactive,,inactive and 30.6 µM (active),inactive and 54.5 µM (active),inactive,inactive,inactive,inactive,inactive,inactive,inactive,inactive,inactive,inactive,inactive,inactive,,,,
Cc1c(N(C)C)c(=O)n(-c2ccccc2)n1C,inactive,,inactive,inactive,inactive,inactive,inactive,inactive,inactive,inactive,inactive,inactive,inactive,inactive,inactive,inactive,,,,
O=C(OCc1ccccc1)c1ccccc1,inactive,inactive,inactive,inactive,inactive,inactive,inactive,inactive,inactive,,inactive,,,,inactive,inactive,,,,
C/C=C/c1ccc(O)c(OC)c1,inactive,inactive,inactive,inactive,inactive,inactive,inactive,,,inactive,inactive,inactive,inactive,inactive,inactive,inactive,,,,
C#C[C@]1(O)CC[C@H]2[C@@H]3CCC4=CC(=O)CC[C@@H]4[C@H]3CC[C@@]21CC,inactive,inactive and 24.3 µM (active),inactive and 27.3 µM (active),inactive and 19.3 µM (active) and 54.5 µM (active),inactive,inactive,inactive,27.3 µM (active),inactive,,inactive,,422 nM (active) and 38.6 nM (active) and 386 nM (active),inactive,inactive,inactive,,,,
